In all, about 190,000 compounds went through this assay and about 810 (0.43%) were called active. The sample as a whole holds a higher share of actives than the screen did. A number with no mark means an inactive call. No stated cut-off is given here; in the data, active means inhibition above about 50%; inactive means the rest.

Sequence of Mannose-6-phosphate isomerase (Homo sapiens) (P34949 whole entry, looked up): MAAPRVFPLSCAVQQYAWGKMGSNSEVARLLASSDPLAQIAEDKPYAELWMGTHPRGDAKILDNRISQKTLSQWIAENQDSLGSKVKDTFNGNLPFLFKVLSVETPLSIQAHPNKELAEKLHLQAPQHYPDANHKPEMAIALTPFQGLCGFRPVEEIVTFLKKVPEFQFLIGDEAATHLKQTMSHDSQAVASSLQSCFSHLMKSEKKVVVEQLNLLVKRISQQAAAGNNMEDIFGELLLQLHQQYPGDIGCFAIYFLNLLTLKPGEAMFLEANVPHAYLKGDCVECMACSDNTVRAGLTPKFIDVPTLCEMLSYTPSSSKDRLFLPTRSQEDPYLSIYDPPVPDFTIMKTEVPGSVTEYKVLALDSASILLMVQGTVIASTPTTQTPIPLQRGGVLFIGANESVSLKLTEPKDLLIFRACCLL

This assay has as its target Mannose-6-phosphate isomerase (Homo sapiens) (UniProt P34949). Briefly: MPI enzyme activity inhibition – biochemical, fluorescence intensity, coupled assay, primary screen (AID 1209).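 Further: plate controls were DMSO vehicle for no effect and wells lacking substrate for full effect.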 The note with it: purified PMI enzyme, at 20 µM, hits give high values.
Consider `Cc1ccc(NC(=O)NC(=O)CN2C(=O)NC3(CCCCCCC3)C2=O)c(C)c1`, for which the inhibition (commonly the change of the read-out against control, counted positive when it falls) is 9.5%.
With `Cn1c(COc2ccc([N+](=O)[O-])cc2)nnc1SCC(N)=O` the figure was -9.7%.
Turning to `S=C(Nc1ccccc1)Nn1cnnc1`, the inhibition was 48.4%.
Regarding `COC(=O)c1sc(=S)n(-c2cccc(Cl)c2)c1N`, the inhibition was 75.9% (active).
Then `Cc1ccnn1CC(=O)N/N=C/c1ccc2c(c1)OCO2`, with -2.6%.
Turning to `CN1CCN(/N=C/c2nc(-c3cccc([N+](=O)[O-])c3)n3ccccc23)CC1`, the inhibition is 8.1%.
On to `CC(=O)N(C)c1nnc(-c2ccccn2)s1`, for which the inhibition was -0.7%.
For the compound `Cc1ccc(C(=O)c2c(NC(=O)c3ccccc3C)sc(C)c2C)cc1`, the inhibition is 12.9%.
Regarding `C(=N\n1cnnc1)/c1ccc(OCc2ccccc2)cc1`, the inhibition was -5.7%.
On to `C[N+]1=C(/C=C/Nc2ccccc2Cl)C(C)(C)c2ccccc21`, for which the inhibition is 78.4% (active).
In the case of `CCC(CC)c1nc(C#N)c(NCc2ccccc2)o1`, the inhibition is 5.4%.
Consider `COc1ccc(OCc2nnc3n2N=C(c2ccc(OC)cc2)CS3)cc1`, for which the inhibition is -9.9%.
Then `CC1CCCN(CCOc2ccc(Br)cc2)C1` (centres undefined), with -8.8%.
As to `O=C(C1CCN(Cc2ccccc2)CC1)N1CCCC1`, the inhibition is -5.2%.
With `CCC(Sc1nc2ncnc(N)c2[nH]1)C(=O)O` (centres undefined) the figure was 64.8% (active); with `O=C(CCc1ccccc1)Nc1cccc(NC(=O)CCc2ccccc2)c1`, 13.7%; with `Cc1ccc(SCCC(=O)NCCSCc2ccco2)cc1`, 7.9%.
Then `COc1ccc(N=C2SCC(=O)N2Cc2ccccc2)cc1`, with -10.8%; and `NS(=O)(=O)c1ccc(NC(=S)NCc2ccc(Cl)cc2)cc1`, with 58.1% (active).
Then `CCc1c(C)sc(NC(=O)CSc2nc3c(c(C(F)(F)F)n2)CCc2ccccc2-3)c1C#N`, with 0.3%.
In the case of `CCOc1cc(Cl)c(NC(=O)c2ccco2)cc1OCC`, the inhibition is 10.1%.
As to `COc1cccc(CNc2ccc(F)c(Cl)c2)c1OC`, the inhibition was -0.3%.
Take `CCN(CC)S(=O)(=O)c1cccc(C(=O)N/N=C/c2ccc(O)c(O)c2O)c1`: the inhibition was 77.7% (active).
Then `O=S(=O)(Nc1ccc(N2CCCCC2)cc1)c1ccccc1`, with 17%; and `COc1cc(C(=O)NCc2ccccc2)cc(Br)c1OC`, with 1.2%.
With `Oc1ccc(-c2nc(-c3ccc(O)c(O)c3)cs2)cc1`, the inhibition is 54.3% (active).
Turning to `CCCCN(C(=O)c1ccc(NC(=O)C(C)C)cc1)c1ccccc1`, the inhibition is 8.2%.
Regarding `CCn1c(NCc2ccccn2)nc2c1c(=O)n(C)c(=O)n2C`, the inhibition is -0.4%.
With `CCc1ccc2nc(NC(=O)Cn3cnc4ccccc4c3=O)sc2c1` the figure was -4%; with `O=C(CSc1nc(-c2ccccc2)nc2ccccc12)Nc1cccc(C(=O)O)c1`, 20.6%.
`CCC1=[N+](C)c2cccc3cccc(c23)N1C`: the inhibition is 51% (active).
Then `CCN1/C(=C/c2ccc3ccccc3[n+]2CC)C=Cc2ccccc21`, with 15.5%; and `CCN1CCN(C(c2cccs2)C(C)NC(=O)CC(C)C)CC1` (centres undefined), with 0.5%.
Then `COc1ccc(C(=O)CNc2ccccc2C#N)cc1`, with -2.6%; and `CCc1ccc(NC(=S)/N=C(\N)Nc2nc(C)c3cc(CC)ccc3n2)cc1`, with 11.4%; and `CN(C)c1cccc(C(=O)NCC2CCCO2)c1` (centres undefined), with 9.2%.
With `COc1ccc(NC(=S)NN2CCN(C)CC2)cc1OC` the figure was 22.9%.
With `CCOC(=O)CNC(=S)n1ncnc1N`, the inhibition is -9.1%.
Then `Cc1cccc(NC(=O)c2ccccc2OCC(=O)N2CCOCC2)c1C`, with 11.4%; and `CCCC[n+]1c(C)sc2ccc(C)cc21`, with 61.6% (active); and `C=CCN1C(=O)C(C)(C)Nc2ccccc21`, with 6.9%.
With `Cn1c(=O)oc2cc(S(=O)(=O)N3CCC(C(=O)NCc4ccc(F)cc4)CC3)ccc21` the figure was 4.5%; with `Cc1ccc(-n2c(N)c(C(=O)N3CCOCC3)sc2=S)cc1`, 36.2%; with `COc1ccc(CN2C(=O)c3ccccc3C2C(=O)NCCc2ccccc2)c(OC)c1` (centres undefined), 17.9%.
On to `Oc1c(C(c2cccs2)N2CCN(c3ccccc3)CC2)ccc2cccnc12` (centres undefined), for which the inhibition was 58.8% (active).
Then `O=C(Nc1nc(-c2ccccc2)cs1)C1COc2ccccc2O1` (centres undefined), with 9.1%; and `CCCSc1cc(NCCOC(=O)CCC)c([N+](=O)[O-])c2nonc12`, with 41.9%; and `O=C(c1cnn2c(C(F)F)cc(C3CC3)nc12)N1CCCC1`, with -5.5%.
As for `COC(=O)c1cccc(NC(=O)CCc2cc(OC)c(OC)c(OC)c2)c1`, the inhibition is -5.4%.
For the compound `Cc1ccc(-n2c(=O)[nH]c3ncccc3c2=O)cc1`, the inhibition was 12.9%.
Then `Cc1nnc(NC(=O)c2c(-c3ccccc3)noc2C)s1`, with 0.7%.
As to `CC1(C)OC(=O)C(=Cc2ccc(-c3ccc(Cl)c(C(=O)O)c3)o2)C(=O)O1`, the inhibition is -12.1%.
As for `COc1ccc(-c2nc(N)n[nH]2)cc1OC`, the inhibition is 2.2%.
With `COC(=O)C1=NN(c2ccccc2)C2(S1)SC(C(C)=O)=C(C)N2c1ccccc1` (centres undefined) the figure was 9.2%; with `Cc1ccccc1CNC(=O)Cc1cccs1`, 2%.
Then `COC(=O)c1sc(NC(=O)c2cc(-c3ccccc3)nc3ccccc23)c(C#N)c1C`, with 5.2%.
Consider `CCOC(=O)c1ccc(CC(=O)c2ccc(O)cc2O)o1`, for which the inhibition was -14.1%.
Then `COc1ccccc1-c1nn2c(C3COc4ccccc4O3)nnc2s1` (centres undefined), with 57.6% (active).
For the compound `O=C(CCC1CCCCC1)NCCN1C2=NC[C@H](Cc3ccccc3)N2C[C@H]1Cc1ccc(O)cc1`, the inhibition is 8%.
As to `Oc1cc(-c2ccccc2)c2ccccc2c1`, the inhibition was 82.6% (active).
With `COc1cc(C(=O)O)nc2ccccc12`, the inhibition is 26.7%.
As to `CC1=C(C(=O)Nc2ccccc2C)C2(CCCCC2)C(C(N)=O)C(=S)N1` (centres undefined), the inhibition was -53.8%.
In the case of `O=C(NCc1ccccn1)Nc1cccc(NC(=O)NCc2ccccn2)c1`, the inhibition was 14.5%.
With `O=C(N/N=C/c1ccc(-c2ccccc2[N+](=O)[O-])o1)c1cncc(Br)c1` the figure was 33.3%.
Consider `COc1ccc(N=c2oc3cc(O)ccc3cc2C(=O)Nc2ccccn2)cc1OC`, for which the inhibition is 14.8%.
For `COc1ccc(Br)cc1-c1noc(-c2ccccc2)n1`, the inhibition is 11.5%.
Take `CCOC(=O)C1=C(C)NC(SC(C)=O)=NC1c1ccc(OC(C)=O)c(OC)c1` (centres undefined): the inhibition was 17.5%.
For the compound `O=c1[nH]n(-c2ccccc2)c(=O)c2ccccc12`, the inhibition is 6.7%.
With `c1ccc(C2=Nn3c(nnc3-c3n[nH]c4c3CCC4)SC2)cc1`, the inhibition was 8%.
With `CCN(CC)CCN(C(=O)c1ccc([N+](=O)[O-])cc1)c1nc2ccc(OC)cc2s1`, the inhibition is 1.1%.
Turning to `Cn1cnnc1SCc1nc(N)nc(Nc2ccccc2)n1`, the inhibition was 0.3%.
Consider `O=c1nc(-c2ccccc2)c2ccccc2[nH]1`, for which the inhibition is 10.3%.
With `O=C(Nc1ccccc1Cl)N1CCN(C/C=C/c2ccccc2)CC1` the figure was -2%; with `CC(C)N1CCC2(CC1)N=C(c1ccc3c(c1)OCO3)CC(c1cc(Cl)ccc1O)N2` (centres undefined), 23.4%; with `COc1ccc(C)cc1NC(=O)C(Sc1nnc2ccccn12)c1ccccc1` (centres undefined), -1%.
Then `CCOc1ccc(-c2[nH]nc3c2C(c2ccc(O)cc2)C(C#N)=C(N)O3)cc1` (centres undefined), with 27.8%; and `S=c1[nH]nc(Cc2ccc(Br)cc2)n1/N=C/c1ccc(Cl)cc1`, with 51.1% (active); and `COc1cccc(NC(=S)NNC(=O)CCn2cc([N+](=O)[O-])cn2)c1`, with 9.6%.
Then `Cc1ccc([N+](=O)[O-])cc1-c1[nH]c(-c2ccc(O)c(O)c2)nc1-c1ccccc1`, with 51.7% (active).
Regarding `Oc1ccc(/C=N/Nc2nc(N3CCCC3)nc(N3CCCC3)n2)cc1O`, the inhibition is 57.6% (active).
Consider `CCc1ccc(NC(=S)Nn2cnnc2)cc1`, for which the inhibition is 54.2% (active).
Take `Cc1cc2ccccc2n1CCNC(=O)c1ccccc1`: the inhibition was -10.2%.
Then `O=C(c1cnn2c(C(F)F)cc(C3CC3)nc12)N1CCOCC1`, with 53.1% (active).
Turning to `O=C1CCNc2ccc(-c3ccccc3)cc21`, the inhibition was 3.1%.
Take `Cc1c(NC(=O)CCC2CCCCC2)c(=O)n(-c2ccccc2)n1C`: the inhibition is -13.7%.
Then `CCC(CC)=C(C#N)C(=O)NC1CCCCC1`, with -12.5%; and `C=CCN1C(=O)N/C(=C/c2ccccc2OCC(=O)Nc2ccc(F)cc2)C1=O`, with 2.1%.
As to `CC(C)(Cc1ccc(O)cc1)NC(=O)CC(=O)N=Nc1c(O)[nH]c2cc(Br)ccc12`, the inhibition is 51.6% (active).
In the case of `COc1ccc(C(=O)Nc2ccc3c(c2)nc(CN2CCCC2)n3C)cc1`, the inhibition is 9.7%.
Then `O=C(Nc1ccccc1OC(F)F)c1ccccc1`, with 10.6%; and `O=C(NC1CCCCC1)c1sc(=S)n2c1[nH]c(=O)c1ccccc12`, with 51.2% (active); and `Cc1cccc(C)c1NC(=O)C1(N(Cc2ccco2)C(=O)Cn2nnnc2N)CCCCC1`, with 4.1%.
`CCOc1ccc(OCC)c(NC(=O)CN2CCN(c3cccc(C)c3)CC2)c1`: the inhibition was 16.7%.
Turning to `COc1ccc(OCC(=O)Nc2ncc3c(n2)CC(C)(C)CC3=O)cc1`, the inhibition was 7.1%.
Consider `COc1ccc(C(C(=O)NC2CCCC2)N(Cc2cccs2)C(=O)c2ccn[nH]2)cc1OC` (centres undefined), for which the inhibition is 11.2%.
With `COc1ccc(OC)c(NC2c3ccccc3C(=O)N2c2cccnc2)c1` (centres undefined), the inhibition was -11.1%.
With `O=C(CSc1nnc2ccccn12)NNC(=O)c1ccccc1` the figure was -2.1%; with `COc1ccc(N=C2SC(C(=O)N3CCN(c4ccccc4)CC3)CC(=O)N2C)cc1` (centres undefined), 5%; with `c1cc2nnnn2nc1N1CCCCC1`, -6.5%.

For the origin of these results see PubChem BioAssay AID1209 (Sanford-Burnham Center for Chemical Genomics, 2008).
